Assay results: PubChem BioAssay AID1159580 (chemical genetic matrix, 2015)
Several values for one entry are separate records, joined by “and”; a condition that tells them apart may be missing. Identical values can stand only once. Out of some 5,500 compounds screened, about 2,000 (36%) were called active. About 18% were inconclusive and are not listed. No stated cut-off is given here; in the data, active means normalized growth mostly below about 0.91 (no sharp cut-off); inconclusive means no clear call, values can overlap the other calls; inactive means mostly above about 0.92. This is one part of the list.

Assay: chemical genetic growth profiling, strain panel (AID 1159580);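 further: tested at 20 µM; growth read once vehicle control cultures reached saturation at 30 °C; 1 = growth at the plate median or of vehicle wells; lower values mean less growth of the strain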
Conditions: S. cerevisiae deletion strains, growth OD

Measured: normalized growth

NCC(O)(CS(=O)(=O)O)c1ccc(Cl)cc1 (configuration not stated)
inactive: locus YAL040C, strain CLN3, active compounds read low 1.07 | locus YCL061C, strain MRC1 (second series), active compounds read low 0.995 | locus YDR150W, strain NUM1, active compounds read low 1.02 | locus YER002W, strain NOP16, active compounds read low 1.02 | locus YGR078C, strain PAC10, active compounds read low 0.99 | locus YMR263W, strain SAP30, active compounds read low 1 | locus YNL153C, strain GIM3, active compounds read low 1 | locus YNL175C, strain NOP13, active compounds read low 0.979 | locus YNL197C, strain WHI3, active compounds read low 0.98 | locus YNL224C, strain SQS1, active compounds read low 1.01 | locus YOR083W, strain WHI5 (second series), active compounds read low 1 | locus YPL241C, strain CIN2, active compounds read low 1

COc1ccc([C@@H]2CC(=O)c3c(O)cc(O[C@@H]4O[C@H](CO[C@H]5O[C@@H](C)[C@H](O)[C@@H](O)[C@H]5O)[C@@H](O)[C@H](O)[C@H]4O)cc3O2)cc1O
inactive: locus YAL013W, strain DEP1, active compounds read low 0.995 | locus YAL021C, strain ccr4, active compounds read low 1.01 | locus YAL026C, strain drs2, active compounds read low 0.98 | locus YAL030W, strain snc1, active compounds read low 0.993 | locus YBL061C, strain skt5, active compounds read low 0.969 | locus YBR009C, strain hhf1, active compounds read low 0.937 | locus YBR021W, strain FUR4, active compounds read low 0.988 | locus YBR023C, strain chs3, active compounds read low 0.993 | locus YBR171W, strain sec66, active compounds read low 0.976 | locus YBR229C, strain ROT2, active compounds read low 0.993 | locus YBR231C, strain swc5, active compounds read low 0.987 | locus YBR279W, strain paf1, active compounds read low 0.986 | locus YCL011C, strain gbp2, active compounds read low 0.975 | locus YCL016C, strain dcc1, active compounds read low 0.995 | locus YCL029C, strain bik1, active compounds read low 0.971 | locus YCL061C, strain MRC1, active compounds read low 0.977 | locus YCL069W, strain vba3, active compounds read low 0.988 | locus YCR088W, strain abp1, active compounds read low 0.989 | locus YDL005C, strain med2, active compounds read low 0.98 | locus YDL035C, strain GPR1, active compounds read low 0.991 | locus YDL040C, strain nat1, active compounds read low 0.993 | locus YDL074C, strain BRE1, active compounds read low 0.984 | locus YDL101C, strain DUN1, active compounds read low 0.994 | locus YDL185W, strain tfp1, active compounds read low 0.98 | locus YDL192W, strain arf1, active compounds read low 0.993 | locus YDR001C, strain nth1, active compounds read low 0.99 | locus YDR069C, strain doa4, active compounds read low 0.985 | locus YDR101C, strain arx1, active compounds read low 0.968 | locus YDR137W, strain rgp1, active compounds read low 1.04 | locus YDR159W, strain sac3, active compounds read low 0.977 | locus YDR162C, strain NBP2, active compounds read low 1.01 | locus YDR195W, strain ref2 0.932 | locus YDR297W, strain sur2, active compounds read low 0.98 | locus YDR318W, strain mcm21, active compounds read low 0.994 | locus YDR334W, strain swr1, active compounds read low 0.998 | locus YDR335W, strain msn5, active compounds read low 0.982 | locus YDR388W, active compounds read low 0.977 | locus YDR392W, strain spt3, active compounds read low 0.907 | locus YDR502C, strain sam2, active compounds read low 0.981 | locus YEL003W, strain gim4, active compounds read low 0.982 | locus YEL037C, strain rad23, active compounds read low 0.991 | locus YEL061C, strain CIN8 (second series), active compounds read low 0.981 | locus YEL061C, strain CIN8, active compounds read low 1 | locus YER015W, strain faa2, active compounds read low 0.979 | locus YER016W, strain bim1, active compounds read low 0.995 | locus YER110C, active compounds read low 0.973 | locus YER111C, strain swi4, active compounds read low 0.97 | locus YER155C, strain BEM2 (second series), active compounds read low 0.987 | locus YER155C, strain BEM2, active compounds read low 0.988 | locus YER167W, strain BCK2, active compounds read low 0.991 | locus YFR010W, strain ubp6, active compounds read low 0.976 | locus YGL078C, strain dbp3, active compounds read low 0.967 | locus YGL086W, strain mad1, active compounds read low 0.979 | locus YGL167C, strain pmr1, active compounds read low 0.965 | locus YGL173C, strain kem1, active compounds read low 0.968 | locus YGL227W, strain vid30, active compounds read low 0.973 | locus YGL240W, strain doc1, active compounds read low 0.98 | locus YGL248W, strain PDE1, active compounds read low 1 | locus YGL253W, strain hxk2, active compounds read low 0.999 | locus YGR135W, strain pre9, active compounds read low 0.998 | locus YGR229C, strain SMI1, active compounds read low 1 | locus YGR252W, strain gcn5, active compounds read low 1.06 | locus YHR013C, strain ard1, active compounds read low 0.922 | locus YHR027C, strain rpn1, active compounds read low 0.99 | locus YHR030C, strain SLT2, active compounds read low 0.997 and 1.05 | locus YHR079C, strain IRE1 (second series), active compounds read low 0.983 | locus YHR079C, strain IRE1, active compounds read low 1.03 | locus YHR094C, strain hxt1, active compounds read low 0.975 | locus YHR129C, strain ARP1, active compounds read low 1 | locus YHR142W, strain chs7, active compounds read low 1.01 | locus YHR200W, strain rpn10, active compounds read low 1 | locus YIL066C, strain RNR3, active compounds read low 1 | locus YIL073C, strain SPO22, active compounds read low 1 | locus YIL125W, strain kgd1, active compounds read low 0.978 | locus YIR030C, strain dcg1, active compounds read low 0.976 | locus YJL092W, strain hpr5, active compounds read low 0.986 | locus YJL095W, strain BCK1 (second series), active compounds read low 0.993 | locus YJL095W, strain BCK1, active compounds read low 1.05 and 1.02 | locus YJL115W, strain asf1, active compounds read low 0.993 | locus YJL129C, strain trk1, active compounds read low 1.01 | locus YJL134W, strain LCB3, active compounds read low 0.994 | locus YJL154C, strain vps35, active compounds read low 0.998 | locus YJL164C, strain tpk1, active compounds read low 1.01 | locus YJL166W, strain qcr8, active compounds read low 0.992 | locus YJL168C, strain set2, active compounds read low 0.984 | locus YJL187C, strain SWE1 (second series), active compounds read low 1.02 | locus YJL187C, strain SWE1, active compounds read low 0.991 | locus YJR043C, strain POL32, active compounds read low 1.01 | locus YJR066W, strain TOR1, active compounds read low 0.987 | locus YJR075W, strain HOC1, active compounds read low 1 | locus YKL009W, strain mrt4, active compounds read low 1.01 | locus YKL068W, active compounds read low 0.984 | locus YKL085W, strain MDH1 (second series), active compounds read low 0.996 | locus YKL085W, strain MDH1, active compounds read low 0.996 | locus YKL160W, strain elf1, active compounds read low 1.02 | locus YKL190W, strain CNB1, active compounds read low 1.01 | locus YKR001C, strain vps1, active compounds read low 0.948 | locus YKR026C, strain gcn3, active compounds read low 0.979 | locus YKR091W, strain srl3, active compounds read low 0.981 | locus YLL001W, strain dnm1, active compounds read low 1.01 | locus YLL026W, active compounds read low 0.999 | locus YLL041C, strain sdh2, active compounds read low 0.999 | locus YLR027C, strain aat2, active compounds read low 0.998 | locus YLR039C, strain RIC1, active compounds read low 1.04 | locus YLR058C, strain SHM2, active compounds read low 1 | locus YLR102C, strain apc9, active compounds read low 0.977 | locus YLR113W, strain HOG1, active compounds read low 1.05 | locus YLR221C, strain rsa3, active compounds read low 0.999 | locus YLR258W, strain gsy2, active compounds read low 0.988 | locus YLR262C, strain YPT6 (second series), active compounds read low 1 | locus YLR262C, strain YPT6, active compounds read low 1.02 | locus YLR268W, strain sec22, active compounds read low 0.959 | locus YLR320W, strain mms22, active compounds read low 0.97 | locus YLR330W, strain CHS5, active compounds read low 0.996 | locus YLR342W, strain FKS1 (second series), active compounds read low 1.03 | locus YLR342W, strain FKS1, active compounds read low 0.954 | locus YLR357W, strain rsc2, active compounds read low 0.97 | locus YLR370C, strain arc18, active compounds read low 0.991 | locus YLR371W, strain rom2, active compounds read low 0.971 | locus YLR384C, strain iki3, active compounds read low 0.976 | locus YLR418C, strain cdc73, active compounds read low 1 | locus YML016C, strain PPZ1, active compounds read low 0.995 | locus YML032C, strain rad52, active compounds read low 1 | locus YML120C, strain ndi1, active compounds read low 1.01 | locus YML124C, strain tub3, active compounds read low 0.986 | locus YMR058W, strain fet3, active compounds read low 0.985 | locus YMR078C, strain ctf18, active compounds read low 0.969 | locus YMR125W, strain sto1, active compounds read low 0.972 | locus YMR129W, active compounds read low 0.989 | locus YMR205C, strain PFK2, active compounds read low 0.936 | locus YMR223W, strain ubp8, active compounds read low 0.992 | locus YMR231W, strain pep5, active compounds read low 0.969 | locus YMR307W, strain GAS1, active compounds read low 1.06 | locus YNL067W, strain RPL9B, active compounds read low 1.01 | locus YNL071W, strain lat1, active compounds read low 0.984 | locus YNL183C, strain NPR1, active compounds read low 0.996 | locus YNL209W, strain ssb2, active compounds read low 0.978 | locus YNL233W, strain BNI4, active compounds read low 1 | locus YNL248C, strain rpa49, active compounds read low 1.04 | locus YNL250W, strain rad50, active compounds read low 0.978 | locus YNL271C, strain bni1, active compounds read low 1 | locus YNL298W, strain CLA4, active compounds read low 0.972 | locus YNL307C, strain MCK1, active compounds read low 0.97 | locus YNL322C, strain KRE1 (second series), active compounds read low 0.987 | locus YNL322C, strain KRE1, active compounds read low 1 | locus YNR049C, strain mso1, active compounds read low 0.993 | locus YNR052C, strain pop2, active compounds read low 0.986 | locus YOL006C, strain TOP1, active compounds read low 0.962 | locus YOL012C, strain htz1 1.06 | locus YOL147C, strain pex11, active compounds read low 0.983 | locus YOR001W, strain rrp6, active compounds read low 1.03 | locus YOR061W, strain CKA2, active compounds read low 0.977 | locus YOR069W, strain VPS5, active compounds read low 0.992 | locus YOR070C, strain gyp1, active compounds read low 1.01 | locus YOR080W, strain dia2, active compounds read low 0.974 | locus YOR083W, strain WHI5, active compounds read low 1.02 | locus YOR106W, strain vam3, active compounds read low 1.02 | locus YOR136W, strain idh2, active compounds read low 0.981 | locus YOR144C, strain elg1, active compounds read low 0.987 | locus YOR184W, strain ser1, active compounds read low 0.994 | locus YOR231W, strain MKK1, active compounds read low 1.06 | locus YOR265W, strain rbl2, active compounds read low 1 | locus YOR270C, strain vph1, active compounds read low 0.989 | locus YOR290C, strain snf2, active compounds read low 0.922 | locus YOR316C, strain cot1, active compounds read low 0.994 | locus YPL051W, strain arl3, active compounds read low 1.03 | locus YPL078C, strain atp4, active compounds read low 1.01 | locus YPL106C, strain sse1, active compounds read low 0.976 | locus YPL240C, strain hsp82, active compounds read low 0.966 | locus YPL256C, strain CLN2, active compounds read low 1.04 | locus YPR119W, strain clb2, active compounds read low 0.98 | locus YPR141C, strain kar3, active compounds read low 0.98 | locus YPR163C, strain tif3, active compounds read low 0.984 | locus YPR167C, strain met16, active compounds read low 0.972 | strain wtn01, active compounds read low 0.971
